# Shown are actives, neighbours in structure and some others; about 3.2% of the full set was active somewhere.
# Tau ThT inhib: inhibitors of human tau fibril formation, thioflavin T binding | recombinant tau K18 P301L, heparin-induced fibrillization, ThT fluorescence | 270,000 compounds, 2.1% hits | P10636 | Potency, µM (doses to about 57.4 µM), for inactives: at the top dose activity, negative = inhibition, hits mostly inhibitors; note: nearly all actives have a fitted effect of over 55% in size
# Target sequence (P10636 561-689 P618L limits assumed): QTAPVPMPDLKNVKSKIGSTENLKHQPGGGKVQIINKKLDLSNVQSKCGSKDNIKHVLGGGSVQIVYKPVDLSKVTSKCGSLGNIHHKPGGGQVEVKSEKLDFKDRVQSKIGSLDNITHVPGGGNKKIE
#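 Heparin-induced fibrillization of the P301L-mutant K18 repeat-domain fragment of human tau was followed by ThT binding in quantitative high-throughput format.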
# RGS12 GoLoco inh: blocks human Gai1 binding to RGS12 GoLoco peptide, red readout | P63096 | Gai1:RGS12 GoLoco peptide FP, rhodamine, 10 min | Potency, µM (doses to about 61.6 µM), for inactives: top-dose activity, negative = inhibition, usual class: inhibitors | 230,000 compounds, 0.44% hits; active = well fitted inhibition curve with a large enough effect, not every such curve was filed as active; inactive = no such curve, though single readings can be large or run the other way; note: nearly all actives have a fitted effect of over 30% in size
# Target sequence (P63096 whole entry, looked up): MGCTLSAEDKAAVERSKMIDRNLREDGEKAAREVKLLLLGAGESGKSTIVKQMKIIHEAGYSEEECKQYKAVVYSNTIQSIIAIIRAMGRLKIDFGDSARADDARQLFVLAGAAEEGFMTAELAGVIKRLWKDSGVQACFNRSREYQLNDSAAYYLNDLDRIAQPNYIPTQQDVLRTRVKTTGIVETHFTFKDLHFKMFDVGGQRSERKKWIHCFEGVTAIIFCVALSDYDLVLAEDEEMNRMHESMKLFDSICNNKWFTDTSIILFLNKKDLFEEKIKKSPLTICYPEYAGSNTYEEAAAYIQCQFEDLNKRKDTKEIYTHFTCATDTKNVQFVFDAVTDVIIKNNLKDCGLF
# TexasRed fluor: Texas Red fluorescence interference in TRb-SRC2 counter-screen | TRb/SRC2 Texas Red total fluorescence interference | Potency, µM (series often up to 106 µM), for the others: at the highest dose fluorescence change, negative = quenching | AID 1479 | 280,000 compounds, 0.29% hits; active = well fitted curve in either direction with a large enough effect; inconclusive = small, poorly fitted or top-dose-only effect
#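 Human TRβ ligand-binding domain (0.6 uM) and Texas Red SRC2 peptide (20 nM) in Tris buffer with 1 uM T3 and 5% DMSO were incubated with pinned compound for 5 hr at ambient temperature. Total fluorescence was computed as S + 2P (555/632 nm).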
# Tau FP inhib: inhibitors of human tau fibril formation; K18 P301L tau heparin fibrillization, Alexa594 FP, 6 h; Potency, µM (highest dose often 57.7 µM), without a hit: at the highest dose activity, negative = inhibition, actives largely listed as inhibitors; 280,000 compounds, 0.39% hits; AID 1468; note: nearly all actives have a fitted effect of over 55% in size
#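 Heparin (20 uM) drove fibril formation of recombinant tau K18 P301L, 15 uM unlabeled with 0.24 uM Alexa 594 label, for 6 hr at 37 C in 100 mM sodium acetate pH 7. Fluorescence polarization (555/632 nm) read 1 hr after 30 uM ThT.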
# Tau fluor cs: counter-screen for tau fibril formation inhibitors; tau K18 P301L Alexa594 fluorescence, heparin fibrillization; Potency, µM (series often up to 57.7 µM), without a hit: top-dose activity change, negative = decrease; 280,000 compounds, 0.93% hits; AID 1463; note: nearly all actives have a fitted effect of over 55% in size
#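 Human tau K18 P301L (15 uM unlabeled, 0.24 uM Alexa 594-labeled) in 100 mM sodium acetate pH 7 with 20 uM heparin, 6 hr at 37 C. ThT 30 uM added, 1 hr ambient; Alexa 594 FP and total fluorescence read at 555/632 nm.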
# TRb-SRC2 inh: disrupts binding of human TR beta to SRC2 | 280,000 compounds, 0.065% hits | P10828 | AID 1469 | Potency, µM (titrated, usually from 106 µM), for inactives: at the top dose activity change, negative = inhibition, actives largely listed as inhibitors | TRbeta-SRC2 peptide binding, fluorescence polarization; receptor liganded with 1 µM T3;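 note: plate controls were bound peptide for no effect and peptide without receptor for full effect; nearly all actives have a fitted effect of over 50% in size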
#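 Quantitative HTS by FP: 0.6 uM TRb LBD, 20 nM labeled SRC2 20-mer, 1 uM T3, 5% DMSO; 5 hr ambient incubation; % activity per concentration and potencies from concentration series.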
# * hit, by the source's call; ? = inconclusive; / = no result given; [ ] = another dose, or the depositor's remark. Unless noted, calls come from the whole dose curve; as a rule, active = well fitted curve in the direction sought with a large enough effect; inconclusive = small, poorly fitted or top-dose-only effect, or another doubt; inactive = no such curve, though single readings can be large; an effect the other way counts as inactive or inconclusive. Unless noted, % is set by controls: 0 for no effect and ±100 for the full control effect; potency is the fitted concentration of half-maximal effect.
SMILES,Tau ThT inhib,RGS12 GoLoco inh,TexasRed fluor,Tau FP inhib,Tau fluor cs,TRb-SRC2 inh
N#CC(Cc1ccc(O)c(O)c1)C(=O)N1CCc2ccccc21 (stereo unspecified),-8%,9%,-16%,2%,-11%,10%
Cc1ccc(C)c2[nH]c(=O)c(C(c3nnnn3Cc3ccccc3)N3CCc4ccccc4C3)cc12 (stereo unspecified),22µM*,-2%,0%,?,-21%,-5%
O=[N+]([O-])c1cc2oc3c(c2c(C=NCc2ccncc2)c1O)CCCC3,10µM*,5%,-10%,?,?,-4%
NC(CSSCC(N)C(=O)O)C(=O)O (stereo unspecified),/,13%,-3%,/,/,-3%
Cc1cccc2cc3c(N)c(C#N)sc3nc12,13µM*,13%,-3%,?,?,-5%
Clc1nssc1=Nc1ccc(Br)cc1,13µM*,13%,-2%,?,-25%,-7%
CC(O)CCCCCCC/C=C/C=C/C(N)=O (stereo unspecified),?,/,-3%[11.2 µM],4%[11.6 µM],-20%[11.6 µM],5%[11.2 µM]
COC(=O)/C(=C/Nc1ccc(O)cc1)[N+](=O)[O-],18µM*,-6%,4%,?,?,?
CC1CC(C)CN(C(=O)c2ccc3c(c2NCCO)C(=O)c2ccccc2C3=O)C1 (stereo unspecified),18µM*,234%,17%,10%,?,6%
Cc1cccc(-c2nc(SCC(=O)Nc3ccc4c(c3)OCO4)c(-c3ccccc3)[nH]2)c1,?,/,-2%,?,6.3µM*[quencher],11%
Cc1ccccc1N=C1NC(=O)/C(=C/c2cccn2C)S1,?,110%,2%,-3%,-29%,7%
COc1ccc(N=Nc2[nH]c3ccc(C)cc3c2O)cc1,?,3.2µM*,0%,2%,?,-4%
CCOC(=O)CCCNC(=O)N1CCc2nc(COc3ccccc3)c3c(c2C1)CO[C@@H](C)C3,-1%[11.5 µM],4%[14.2 µM],-4%[11.2 µM],0%[11.6 µM],-7%[11.6 µM],0%[11.2 µM]
COc1ccc(NS(=O)(=O)c2ccc3[nH]c4c(c3c2)CCCCCC4)cc1,15%,/,-1%,0%,5µM*[quencher],1%
Cc1cc(C)cc(Nc2nc3c([nH]2)c(=O)n(C)c(=O)n3C)c1,?,16%,-6%,?,?,-4%
O=c1cnc2cnc(N3CCNCC3)nc2n1Cc1ccc(F)cc1,/,8.9µM*,/,/,/,/
COc1ccc([N+](=O)[O-])cc1NC(=O)Cc1ccccc1Cl,2%,-6%,-2%,-9%,-11%,3%
O=C(O)c1cccc(N/N=C/c2cc(Br)cc(Br)c2O)c1,11µM*,-3%,-18%,?,18µM*[quencher],-4%
CCOCCCNc1nc2c(C)cccn2c(=O)c1/C=C1\SC(=S)N(CC(C)C)C1=O,-14%,244%,-2%,2%,-9%,-2%
CC1(OC(=O)c2cnc3ccccc3n2)C(=O)C=C2C=C(c3ccsc3)OC=C2C1=O (stereo unspecified),-2%,-12%,-2%,-4%,-2%,5%
CCCC[C@@H]1CCCO[C@@](C(=O)NCCOC)(C(F)(F)F)C1,/,/,-1%,/,/,0%
Cn1c(=O)[nH]c2nnc(-c3ccc(Cl)c(Cl)c3)nc2c1=O,16µM*,6%,-2%,3%,-18%,-2%
Cc1cc(C(=O)O)ccc1-n1c(C)cc(/C=C(/C#N)C(=O)Nc2ccccc2)c1C,-6%,-2%,2%,3%,4%,-2%
CC(=O)c1cc(NC(=O)c2cccc(C(F)(F)F)c2)c(=O)oc1C,25µM*,40%,0%,35µM*,-28%,-7%
O=C(NN1C(=O)/C(=C\c2ccc(O)c([N+](=O)[O-])c2)SC1=S)c1ccccc1Cl,3.2µM*,190%,-7%,14%,?,6%
SMILES,Tau ThT inhib,RGS12 GoLoco inh,TexasRed fluor,Tau FP inhib,Tau fluor cs,TRb-SRC2 inh
CCc1nnc(NS(=O)(=O)c2ccc(Nc3ccc([N+](=O)[O-])c4nonc34)cc2)s1,14µM*,129%,-6%,4%,-14%,0%
Nc1ccc(C(=O)O)c(O)c1 (tested in a mixture with another compound),?,28µM*,-6%,-3%,-15%,7%
CCc1nn(CC(=O)Nc2c(C)cc(C)cc2C)c(=O)c2cc3sccc3n12,8%,/,0.28µM*[quencher],8%,9%,1%
COc1cc(-c2nc3sccn3c2Nc2c(C)cccc2C)ccc1O,16µM*,/,0.004µM*[quencher],22µM*,?,-5%
COc1ccc(-c2nc3cnc(N4CCNCC4)nc3n(Cc3cccs3)c2=O)cc1,/,25%,/,/,/,/
CCN(CC)c1ccc(/C=C(\C#N)c2nc(-c3cccs3)c(NC(C)=O)s2)cc1,?,/,?,?,6.3µM*[quencher],?
CSc1nc(-c2ccc(C)cc2)nc(N)c1C#N,-5%,8%,-2%,-10%,-8%,2%
COC(=O)C1=C(C)N(CCc2ccccc2)C(=O)/C1=C\c1ccco1,18µM*,10%,2%,-10%,-22%,-2%
COc1ccc(OCCn2cc(C(=O)c3ccco3)c3ccccc32)cc1,-10%,/,5%,?,?,11%
C=C(C)C(=O)OCCOCC,/,/,?,/,/,-9%
COc1ccc(Nc2cc(C(=O)NC3CCC(C)CC3)c3ccccc3n2)cc1OC (stereo unspecified),-15%,/,0%,3%,?,4%
Cc1cc(SCC(=O)N/N=C/c2ccc(O)cc2O)c(C)cc1Br,?,15%,4%,-7%,16µM*[quencher],2%
Cc1ccc(C(=O)NN2C(=O)/C(=C/c3cn(C)c4ccccc34)SC2=S)cc1,7%,22µM*,-7%,7%,2%,-10%
Cc1ccc(C(C)(C)C)c(O)c1,/,/,-6%[201 µM],/,/,0%[201 µM]
COc1ccc(C2CC(c3ccccc3)=NN2c2ccc(/C=N/NC(=O)c3ccncc3)cc2)cc1 (stereo unspecified),?,11%,-3%,?,13µM*[quencher],1%
O=C(COc1ccccc1)Nc1nnc(S(=O)(=O)N2CCCC2)s1,?,/,-4%,-14%,-23%,3%
Cc1cccc(NC(=O)c2c(N)sc3c2CCC(C)C3)c1 (stereo unspecified),8.9µM*,/,-5%,-15%,?,9%
